Assay [1] is described as follows: compound effects on lung adenocarcinoma cell viability – A549, calcein-AM fluorescence, 48 h, basal, profiling panel (AID 1162). Particulars: higher = more signal.
Assay [2] can be described thus: compound effects on differentiated 3T3-L1 adipocyte viability – cell-based, 3T3-L1 adipocytes, calcein-AM fluorescence, 48 h, basal, profiling panel (AID 1163). The following applies: 3T3-L1 adipocytes viability, higher = more signal.
Assay [3] is described as follows: compound effects on hepatocellular carcinoma cell viability – HepG2, calcein-AM fluorescence, 48 h, basal, profiling panel (AID 1164). The following applies: higher = more signal.
Assay [4] is described as follows: compound effects on multiple myeloma cell viability – MM1S, calcein-AM fluorescence, 48 h, basal, profiling panel (AID 1165).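 Also: viability of MM1S multiple myeloma cells under basal unstimulated conditions.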 Particulars: higher = more signal.
Assay [5] is described as follows: calcein-AM signal in unstimulated myeloma cells – cell-based, calcein-AM fluorescence, 48 h, PK04 Diversity Set, profiling panel (AID 1166).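 Also: cells grown under basal conditions without added stimulus.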 Particulars: RPMI8226 myeloma viability, higher = more signal.
The nature of assay [6]: JC-1 mitochondrial signal, unstimulated HepG2 cells – cell-based, JC-1 fluorescence, 24 h, 100 nL compound, profiling panel (AID 1167). The following applies: HepG2 mitochondrial potential, higher = more signal.
The nature of assay [7]: JC-1 mitochondrial signal, unstimulated adipocytes – cell-based, JC-1 fluorescence, 3T3-L1 adipocytes, 24 h, 100 nL compound, profiling panel (AID 1168). The following applies: JC-1 mitochondrial fluorescence, higher = more signal, called active from +8 up or from −8 down.
Assay [8] can be described thus: JC-1 mitochondrial signal, unstimulated myeloma cells – cell-based, JC-1 fluorescence, RPMI8226, 24 h, 100 nL compound, profiling panel (AID 1169). The following applies: JC-1 mitochondrial potential fluorescence, higher = more signal.
Assay [9] is described as follows: JC-1 mitochondrial signal, unstimulated MM1S myeloma – cell-based, JC-1 fluorescence, 24 h, 100 nL compound, profiling panel (AID 1170). The following applies: MM1S mitochondrial potential, higher = more signal.
Assay [10] is described as follows: resazurin metabolic signal in A549 cells – cell-based, resazurin fluorescence, 24 h, PK04 Diversity Set, profiling panel (AID 1171). Particulars: A549 viability, higher = more signal, called active from +8 up or from −8 down.

The structures appear in SMILES notation. The source made the active and inactive calls.

The source of these data is PubChem BioAssay.
Also: test concentration not given here.

`CCCCN1CC=CC23O[C@@H]4C=CCCOC(=O)C4[C@H]2C(=O)N(CCCO)[C@@H]3C1=O` (stereo not given in full): the z-score is 0.146 in assay [1]; 1.53 in assay [2]; -0.365 in assay [3]; 0.438 in assay [4]; -0.913 in assay [5]; -0.798 in [6]. Moreover, the z-score in assay [7] is -0.562 (inactive); in [8], -0.781; in [9], -0.148; in assay [10], -0.834 (inactive).
For `COCCCNC(=O)[C@]1(Cc2ccccc2N=[N+]=[N-])N=C(c2ccc(OCCCO)cc2)O[C@@H]1c1ccccc1CN=[N+]=[N-]`, the z-score was -1.02 in [1]; 1.63 in assay [2]; -1.77 in [3]; -2.98 in assay [4]; -4.11 in assay [5]; 1.46 in assay [6]. Besides, the z-score in assay [7] is -0.683 (inactive); in assay [8], -1.2; in assay [9], -0.495; in assay [10], -1.2 (inactive).
For `O=C(CS)NCCCCCCNC(=O)[C@H]1C[C@H]2C(=O)N3CCC[C@H]3C(=O)N2[C@H]1c1ccc(O)cc1`, the z-score in [1] was -0.683; in [2], 0.646; in assay [3], 0.0725; in assay [4] it was -0.213; in [5], 1.07; in assay [6] it was -1.12. Besides, the z-score is -0.0423 (inactive) in assay [7], -0.0782 in assay [8], -0.419 in assay [9] and 0.985 (inactive) in assay [10].
For the molecule `O=C1OCC=C[C@H]2OC34C=CCN(Cc5ccccc5)C(=O)[C@H]3N(CCCO)C(=O)[C@@H]4[C@@H]12` (stereo not given in full), the z-score in assay [1] was -0.518; in [2], 0.676; in assay [3], -1.28; in assay [4] it was 0.772; in [5], 0.0919; in assay [6], 0.0708. The z-score is -0.0748 (inactive) in [7], 0.242 in assay [8], 0.252 in [9] and -0.196 (inactive) in assay [10].
`C=C(CCCC)C(=O)CC[C@H](OC(=O)c1ccccc1-c1ccccc1C(=O)O)c1ccc(CO)o1`: the z-score in [1] is 0.0743; in assay [2], 0.418; in [3], -0.862; in assay [4], -0.0307; in assay [5] it was 0.334; in assay [6], -0.373. Further, the z-score is -0.727 (inactive) in [7], -0.658 in assay [8], 0.063 in assay [9] and 1.09 (inactive) in assay [10].
For `Cc1ccc(S[C@]2(C(=O)NCc3ccccc3)CC(=O)N(Cc3cc(C(F)(F)F)cc(C(F)(F)F)c3)[C@@H]2c2ccc(CO)cc2)cc1`, the z-score in assay [1] was -0.549; in [2], 0.774; in assay [3] it was 0.224; in assay [4] it was -0.125; in [5] it was -1.17; in assay [6], -0.271. The z-score is -0.525 (inactive) in assay [7], 1.13 in assay [8], -0.476 in assay [9] and 0.7 (inactive) in assay [10].
Turning to `O=C1C2C=CC(C(O)c3ccc(Br)cc3)N(n3cnnc3)C2C(=O)N1Cc1ccccc1` (stereo not given), the z-score in [1] is -1.71; in [2], -1; in [3], -3.58; in assay [4], -0.496; in assay [5], -3.99; in assay [6] it was -0.422. Besides, the z-score is 0.633 (inactive) in assay [7], -0.212 in assay [8], 0.00374 in assay [9] and 0.0637 (inactive) in [10].
For `COCCCNC(=O)[C@@]1(C)c2ccccc2C(=O)N(Cc2ccccc2)[C@H]1c1ccc(CO)cc1`, the z-score in assay [1] is 0.587; in assay [2] it was 0.928; in assay [3] it was -0.0853; in [4] it was -0.174; in assay [5] it was -2.12; in [6], 0.548. Besides, the z-score in assay [7] was -1.39 (inactive); in [8] it was -0.648; in [9], -0.514; in assay [10], 0.22 (inactive).
Take `CC(C)CNC(=O)[C@@]1(C)c2ccccc2C(=O)N(C(C)C)[C@H]1c1ccc(CO)cc1`: the z-score in assay [1] is -0.238; in assay [2] it was -0.511; in assay [3] it was -0.178; in assay [4] it was 0.0151; in [5], -0.847; in assay [6], -0.372. The z-score in assay [7] is -0.638 (inactive); in assay [8], 0.809; in assay [9], -0.481; in assay [10], -0.0586 (inactive).
Regarding `C=CCC(OC(C)=O)[C@@H]1[C@@H](N(Cc2cc3ccccc3o2)C(=O)c2ccc(C)cc2)c2cc(OCCCO)ccc2N1C(=O)c1ccc(-c2ccccc2)cc1` (stereo not given in full), the z-score in assay [1] is 2.54; in assay [2], 1.34; in assay [3] it was 1.8; in assay [4], 0.217; in [5] it was 1.46; in assay [6], 2.87. Further, the z-score in [7] is -0.314 (inactive); in assay [8], 0.614; in assay [9], -0.763; in [10], 0.875 (inactive).
`CO[C@H]1O[C@H](CO)[C@@H](OC(=O)Nc2cccc(F)c2)[C@H](OC(=O)Nc2ccccc2-c2ccccc2)[C@@H]1OC(=O)Nc1ccccc1-c1ccccc1`: the z-score in assay [1] is -2.35; in assay [2], 0.63; in assay [3] it was -1.85; in assay [4], -2.28; in [5] it was -2.37; in assay [6] it was -0.27. For the same molecule, the z-score in assay [7] is 0.827 (inactive); in [8], -0.877; in assay [9], -1.38; in [10] it was -2.79 (inactive).
As to `CO[C@H]1O[C@H](CO)[C@@H](OC(=O)Nc2ccc(C(F)(F)F)cc2)[C@H](OC(=O)Nc2ccccc2)[C@@H]1OC(=O)Nc1ccccc1`, the z-score was -0.902 in assay [1]; -0.133 in assay [2]; -1.28 in [3]; -2.72 in assay [4]; -2.84 in assay [5]; -0.901 in assay [6]. The z-score in assay [7] is -1.47 (inactive); in assay [8], -0.828; in [9], 0.469; in assay [10] it was -0.0537 (inactive).
With `CCOC(=O)C[C@H]1[C@H](OC(=O)c2ccccc2-c2ccccc2)[C@@H](NC(=O)c2ccc(-c3ccccc3)cc2)c2cc(OCCCO)ccc2N1C(=O)c1ccccc1`, the z-score in [1] was 0.168; in assay [2] it was 0.405; in assay [3] it was 0.188; in [4], 0.0425; in assay [5], -0.602; in assay [6] it was 1.5. The z-score in assay [7] is 0.247 (inactive); in [8] it was -0.312; in assay [9], -0.0178; in assay [10] it was 0.0248 (inactive).
Regarding `CCCC[C@@H]1C[C@H]1[C@@H](NC(=O)c1ccccc1)c1ccccc1`, the z-score was -1.2 in [1]; -0.902 in assay [2]; -1.02 in assay [3]; -1.43 in [4]; -1.48 in assay [5]; -2.36 in assay [6]. Besides, the z-score in [7] was -1.07 (inactive); in assay [8], 0.203; in assay [9], -1.25; in assay [10], -0.324 (inactive).
Take `CN(C)CCCC[C@@H]1NC(=O)[C@@H]2C[C@H](C(=O)NCc3ccc(F)cc3)[C@H](c3cccc(OCCO)c3)N2C1=O`: the z-score in [1] was 0.514; in [2], -0.0506; in assay [3], 0.554; in [4], 0.731; in [5] it was 1.02; in [6], 2.08. Moreover, the z-score is 0.544 (inactive) in [7], 0.46 in [8], -0.749 in assay [9] and -0.158 (inactive) in assay [10].
